# According to PubChem BioAssay (NCI):
# Compounds without any hit were thinned out: in the full panel of roughly 83,000, 20% have a hit.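 Testing used 96-well plates and a 48-hour single-concentration exposure. Example: -40 means 40% of the starting cells died.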 Unmarked numbers belong to inactive results. Calls of active or inactive are those of the source. Rule for the calls: active = growth percent below 10; inactive = the rest.
# Legend:
# Experiment in all cases: NCI-60 one-dose screen, 48 h (100 = growth as untreated, 0 = no growth, -100 = all killed)
# Settings in all cases: 10 µM unless noted
# T-47D breast = test system: T-47D breast
# BT-549 breast = test system: BT-549 breast
# MDA-MB-435 melanoma = test system: MDA-MB-435 melanoma
# SW-620 colon = test system: SW-620 colon
# MCF7 breast = test system: MCF7 breast
# HCT-116 colon = test system: HCT-116 colon
# HCC-2998 colon = test system: HCC-2998 colon
# KM12 colon = test system: KM12 colon
SMILES,growth (T-47D breast),growth (BT-549 breast),growth (MDA-MB-435 melanoma),growth (SW-620 colon),growth (MCF7 breast),growth (HCT-116 colon),growth (HCC-2998 colon),growth (KM12 colon)
O=c1ccc2ccc(OCCN3CCCCC3)cc2o1,95.5%,100%,101%,93.9%,106%,89%,98%,104%
COC(=O)c1sccc1-c1cc(O)c(C(=O)Nc2ccccc2)s1,67.5%,116%,102%,109%,82%,94.6%,109%,87%
Nc1ccc(Br)cc1C(F)(F)F,96.7%,107%,117%,111%,106%,103%,114%,112%
ClCCn1cnc2c(SCc3ccccc3)ncnc21,73.8%,70.4%,51.8%,39.4%,42.5%,31.5%,57.4%,53.2%
CCCCCc1ccc(S(=O)(=O)Nc2cc(-c3csc(NC(C)=O)n3)ccc2N2CCN(C)CC2)cc1,58.8%,63.9%,-45.4% (active),-25.9% (active),9.36% (active),3.98% (active),-26.9% (active),74.1%
Cc1ccc2c(/C=C/C(=O)c3cc(CN4CCOCC4)c(O)c4nc(C)ccc34)cc(CN3CCOCC3)c(O)c2n1,9.26% (active),12.8%,-62.6% (active),1.06% (active),4.69% (active),-22.9% (active),22.7%,-59.3% (active)
CNC(=O)c1cc(Oc2ccc3c(c2)sc2nc(-c4cc(C(F)(F)F)cc(C(F)(F)F)c4)cn23)ccn1,30.6%,52.9%,60.8%,64.9%,51.1%,36.3%,74.3%,69.5%
COc1ccc(Nc2ncc(C#N)c(NCCCNC(=O)C3CCC3)n2)cc1,109%,70.6%,68.5%,41.5%,63.7%,50.1%,97.2%,64.2%
CC(=O)c1sc(-c2ccc(F)cc2)cc1O,98.4%,93.8%,96.1%,106%,94.5%,95.3%,103%,95.6%
COc1cc2c(cc1OCCCN1CCN(C(=S)SCCC(C#N)(c3ccccc3)c3ccccc3)CC1)N=C[C@@H]1CCCN1C2=O,-50.5% (active),-89.7% (active),-15.2% (active),-100% (active),-86.1% (active),-93.5% (active),-86.8% (active),-75.1% (active)
C=CN(C(=O)N1CCN(c2cc3c(cc2F)c(=O)c(C(=O)O)cn3C2CC2)CC1)c1nc(-c2ccccc2)cs1,78.9%,101%,96.4%,112%,94.8%,86%,103%,104%
O=[N+]([O-])c1ccccc1Nc1ccc2ccccc2c1,91.1%,84.8%,99%,83.8%,74.9%,82.9%,105%,99.4%
CCCC(O)Cn1ncc(C(=O)OCC)c1NC(=O)NCc1cccc(C(F)(F)F)c1 (stereo unspecified),73.2%,77.8%,103%,106%,97.6%,61.4%,85.3%,103%
CC1(/C=C/c2ccc(-c3ccccc3)cc2)CCn2cnc3ncnc(c32)N1O (stereo unspecified),37.8%,17%,28.4%,28.2%,8.15% (active),20.2%,32.3%,26%
CC(=O)Nc1sc2c(c1-c1nc3ccccc3s1)CNC2,4.49% (active),58.1%,29.7%,18.8%,5.45% (active),18.8%,33.6%,22.8%
CCCCNC(=O)c1ccc2c(c1)nc(-c1ccccc1)n2C1CCCCC1,88.1%,99.7%,99.9%,107%,82.1%,93.1%,102%,88.4%
N#Cc1c(-c2ccc(Cl)cc2)nc(NN=Cc2ccc[nH]2)nc1N1CCOCC1,64.9%,16.9%,94.7%,89.2%,70.7%,90.1%,94.1%,36.5%
